Bioassay records deposited in PubChem by National Center for Advancing Translational Sciences (NCATS).
TexasRed fluor: counter-screen for TRb-SRC2 inhibitors: fluorescence interference; TRb/SRC2 Texas Red total fluorescence interference; Potency, µM (top dose mostly 106 µM); actives 0.29% (n = 280,000); AID 1479; active = well fitted curve in either direction with a large enough effect; inconclusive = small, poorly fitted or top-dose-only effect
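Flags fluorescent or light-absorbing compounds by total fluorescence, S + 2P, at 555 nm excitation and 632 nm emission. Mixture: 20 nM Texas Red SRC2 peptide, 0.6 uM human TRb LBD, 1 uM T3, 5% DMSO; compound exposure 5 h at ambient temperature.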
Tau ThT inhib: inhibitors of human tau fibril formation, thioflavin T binding. Potency, µM (titrated, usually from 57.4 µM), actives largely listed as inhibitors. recombinant tau K18 P301L, heparin-induced fibrillization, ThT fluorescence. AID 1460. P10636. actives 2.1% (n = 270,000); note: nearly all actives have a fitted effect of over 55% in size
Target sequence (P10636 561-689 P618L limits assumed): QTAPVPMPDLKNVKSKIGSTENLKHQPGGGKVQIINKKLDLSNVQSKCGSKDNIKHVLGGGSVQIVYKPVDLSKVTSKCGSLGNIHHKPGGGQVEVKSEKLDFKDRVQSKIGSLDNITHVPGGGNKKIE
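Recombinant human tau K18 fragment […] carrying P301L, 15 uM unlabeled plus 0.24 uM Alexa 594-labeled, was fibrillized with 20 uM heparin in 100 mM sodium acetate pH 7 for 6 hr at 37 C; 30 uM ThT fluorescence read after 1 hr.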
Tau fibril FP: tau fibrillization inhibition (FP); actives 0.39% (n = 280,000); Potency, µM (top dose mostly 57.7 µM), usual class: inhibitors; K18 P301L tau heparin fibrillization, Alexa594 FP, 6 h; AID 1468; P10636; note: nearly all actives have a fitted effect of over 55% in size
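Compound effects on tau fibrillization are measured by Alexa 594 fluorescence polarization (ex 555, em 632 nm). K18 P301L tau is used at 15 uM with 0.24 uM labeled tracer, and 20 uM heparin induces aggregation over 6 hr at 37 C.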
Tau fluor counter: counter-screen for tau fibril formation inhibitors. tau K18 P301L (four-repeat tau fragment) Alexa594 fluorescence, heparin fibrillization. Potency, µM (doses to about 57.7 µM). actives 0.93% (n = 280,000); note: nearly all actives have a fitted effect of over 55% in size
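Human K18 P301L tau (15 uM unlabeled plus 0.24 uM Alexa 594-labeled, final) in 100 mM sodium acetate pH 7 was mixed with compound and 20 uM heparin and incubated 6 hr at 37 C.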
TRb SRC2 PPI: TRbeta-SRC2 interaction inhibition | Potency, µM (series often up to 106 µM), actives largely listed as inhibitors | TRbeta-SRC2 peptide binding, fluorescence polarization; receptor liganded with 1 µM T3 | actives 0.065% (n = 280,000) | P10828; note: nearly all actives have a fitted effect of over 50% in size
Target sequence (P10828 whole entry, looked up): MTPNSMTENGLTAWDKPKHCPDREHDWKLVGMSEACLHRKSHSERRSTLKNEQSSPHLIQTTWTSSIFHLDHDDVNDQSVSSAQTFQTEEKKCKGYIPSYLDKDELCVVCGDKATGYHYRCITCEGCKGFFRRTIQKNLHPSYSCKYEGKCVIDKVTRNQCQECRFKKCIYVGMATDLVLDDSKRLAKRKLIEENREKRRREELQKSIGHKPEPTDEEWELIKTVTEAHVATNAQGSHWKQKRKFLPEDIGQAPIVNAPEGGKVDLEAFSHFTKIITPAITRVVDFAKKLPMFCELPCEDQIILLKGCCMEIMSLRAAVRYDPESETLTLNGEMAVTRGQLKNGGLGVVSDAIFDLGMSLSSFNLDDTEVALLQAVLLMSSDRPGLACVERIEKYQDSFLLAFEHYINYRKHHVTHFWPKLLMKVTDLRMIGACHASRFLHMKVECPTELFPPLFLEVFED
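Quantitative HTS by FP: 0.6 uM TRb LBD, 20 nM labeled SRC2 20-mer, 1 uM T3, 5% DMSO; 5 hr ambient incubation; % activity per concentration and potencies from concentration series.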
Numbers stand for hits; . = inactive; ? = inconclusive; / = no result shown; ! = not confirmed by another sample; [ ] = remark or other dose. Rows were chosen to be rich in hits. Some 3.1% of all compounds tested hit in one or more screens of this group. Unless noted, calls come from the whole dose curve; as a rule, active = well fitted curve in the direction sought with a large enough effect; inconclusive = small, poorly fitted or top-dose-only effect, or another doubt; inactive = no such curve, though single readings can be large; an effect the other way counts as inactive or inconclusive.

SMILES	TexasRed fluor	Tau ThT inhib	Tau fibril FP	Tau fluor counter	TRb SRC2 PPI
Cc1ccc(N2C(N)=C(C#N)C(c3cccs3)C3=C2CC(C)(C)CC3=O)cc1 (configuration not stated)	.	25µM	.	.	.
COc1ccc2[nH]c3c(N4CCN(Cc5ccc6c(c5)OCO6)CC4)ncnc3c2c1	.	?	?	20µM[quencher]	.
COc1cccc(C(=O)/C=C/c2ccc(N3CCCCC3)c([N+](=O)[O-])c2)c1	.	7.9µM	.	?	.
CCOC(=O)CN1C(c2ccc(O)cc2)Nc2ccc(Br)cc2C1c1ccccc1 (configuration not stated)	.	?	?	7.1µM[quencher]	.
CCc1ccc(C2CC(=O)N(c3cccc(F)c3)C3=C2C(=O)OC3)cc1 (configuration not stated)	.	.	.	.	.
CCOC(=O)c1ccc(NC(=O)c2cccc(S(=O)(=O)N3c4ccccc4CC3C)c2)s1 (configuration not stated)	.	.	8.9µM	?	.
CN(C)CCNC(=O)c1ccc(Cn2c(=O)c3cccn3c3cccnc32)cc1	.	.	.	.	.
C=C(C)C(=O)OCCC[Si](OC)(OC)OC	.	/	/	/	.
CC1=CC(=C2C=CC(=O)C=C2)C=C(C)N1C	.	.	.	.	.
BrC(/C=N/N1CCN(Cc2ccccc2)CC1)=C/c1ccccc1	.	?	.	?	.
CC(=O)O[C@](C)(CCC=C(C)C)C1CC=C(C)CC1 (some centres not stated)	.	.	.	.	.
CCOC(=O)c1c(-c2ccc(C)cc2)csc1NC(=O)c1cc(=O)c2ccc(C)cc2o1	35µM[quencher]	.	.	.	.
Fc1ccccc1	.	/	/	/	.
Cc1ccc(-c2cc(-c3ccco3)c3c(N)c(C(=O)NN)oc3n2)cc1	.	10µM	.	?	.
Cc1cc(C(=O)COC(=O)c2ccccc2Br)c(C)n1CC1CCCO1 (configuration not stated)	.	.	.	.	.
COc1ccc(-c2csc(Nc3ccc(S(N)(=O)=O)cc3)n2)cc1	.	?	?	13µM[quencher]	.
Cc1ccc2[nH]c(-c3ccc(F)cc3F)cc(=O)c2c1	?	.	.	.	.
O=C(/C=C/c1ccc(N2CCCCC2)c([N+](=O)[O-])c1)c1ccc(S(=O)(=O)N2CCCC2)cc1	.	10µM	?	.	.
S=C(NCCC(c1ccccc1)c1ccccc1)Nc1ccccc1Cl	.	.	?	?	.
CCOC(=O)/C(C#N)=C/c1ccc(OCC(=O)Nc2cc(C)ccc2C)c(OC)c1	.	.	.	.	.
COc1ccc(CC(=O)N2CCc3cc(OC)c(OC)cc3C2COc2ccc(F)cc2)cc1 (configuration not stated)	.	.	.	.	.
c1ccc(-n2nnnc2CN2CCOCC2)cc1	1585µM[quencher]	.	.	.	.
COc1cccc(NC(=O)C(Cc2ccccc2)NS(=O)(=O)c2ccc3c(c2)oc(=O)n3C)c1 (configuration not stated)	.	.	.	.	.
COc1ccccc1NS(=O)(=O)c1cc(NC(=O)Nc2ccccc2)ccc1N1CCCCC1	.	.	22µM	?	.
O=C(Nc1ccc2c(c1)N(Cc1ccccc1)C(=O)c1ccccc1S2)NC1CC1	.	.	22µM	?	.
SMILES	TexasRed fluor	Tau ThT inhib	Tau fibril FP	Tau fluor counter	TRb SRC2 PPI
O=C1NC(=Nc2ccc(O)cc2)S/C1=C\C=C\c1ccco1	.	1.6µM	?	?	.
COC(=O)CC1Oc2ccc(Cl)cc2-n2cc(-c3ccccc3)nc21 (configuration not stated)	.	.	.	.	.
C[c-]1[c-](C)[c-](C)[c-](C)[c-]1C.[Fe].c1cc2nccc(N3CCCC3)[c-]2c1 (configuration not stated)	.	32µM	?	?	.
CCn1c(O)c(/C=N/N=C2CCCCC2)c2cc(C3=NNC(=O)CC3)ccc21	.	10µM	.	.	.
CCOC(=O)N1CCC2(CC1)C(C#N)=C(N)Oc1c2c(C)nn1-c1cccc(Cl)c1	.	22µM	.	?	.
Cc1ccc(NCC(=O)N/N=C/c2cccc(Oc3ccccc3)c2)cc1	.	?	.	10µM[quencher]	.
CCC(=O)Nc1nc(C)c(-c2csc(Nc3ccccn3)n2)s1	.	14.1µM	?	?	.
COc1ccc(-c2cc3ncc(C(=O)c4cc([N+](=O)[O-])ccc4O)cn3n2)cc1	.	7.1µM	.	.	.
CCN1C(=O)/C(=C\c2ccco2)C(C(=O)OC)=C1C	.	?	.	.	.
CCOc1ccc(N2C(=O)C(Cl)=C(Nc3ccccc3O)C2=O)cc1	.	10µM	?	?	.
Cc1cc(C)c2ccc(=O)n(CC(=O)N/N=C/c3ccccc3Cl)c2n1	.	/	.	.	.
CCn1nc(-c2ccccc2)c(-c2ccccc2)c(C(=O)Nc2ccc(S(N)(=O)=O)cc2)c1=O	.	.	.	.	.
COc1ccc2oc(=O)c(-c3csc(Nc4ccc(O)cc4)n3)cc2c1	.	2.2µM	.	3.2µM[quencher]	.
CN1CCN(C2=C(NS(=O)(=O)c3cccs3)C(=O)c3ccccc3C2=O)CC1	.	?	.	.	.
COc1ccc(C(N)=S)cc1	.	.	.	.	.
COc1ccc(C2=CC3=C(Br)C(=O)C(C)(O)C(=O)C3=CO2)cc1 (configuration not stated)	.	18µM!	?	?	.
COc1cc(S(=O)(=O)Nc2ccccc2)ccc1N=Cc1c(C)[nH]n(-c2ccc(C)cc2)c1=O	.	?	.	?	.
COC(=O)c1ccc(OCC2c3cc(OC)c(OC)cc3CCN2C(=O)COc2ccc(Cl)cc2)cc1 (configuration not stated)	.	.	.	.	.
CC[n+]1ccc(/C=C2\Sc3ccccc3N2CCCS(=O)(=O)[O-])c2ccccc21	.	?	.	.	.
COc1ccc(CCn2c(NN=C(C)C)nc3c2c(=O)[nH]c(=O)n3C)cc1	.	22µM	?	?	.
CN1C=C/C(=C\c2cc[n+](C)c3ccccc23)c2ccccc21	.	14µM	?	?	.
CCc1ccc(-n2c(-c3ccccc3)c(C)n3c4c(=O)n(C)c(=O)n(C)c4nc23)cc1	56µM[quencher]	.	.	.	.
Cc1ccc2c(c1)c1cccc3c1n2CCN3CCC(N)=O	.	11µM	?	?	.
COc1ccc(-c2csc(Nc3cccnc3)n2)cc1	.	?	?	?	.
N#CC(C#N)=C(N)/C(C#N)=C/c1cc(O)c(O)c(O)c1	.	11µM	?	?	.
Cc1ccc(N=Cc2cc(Cc3ccccc3Cl)cc([N+](=O)[O-])c2O)c(O)c1	?	7.9µM	?	?	.
CCn1c(CN2CCCCC2)nc2cc(NC(=O)c3ccccc3[N+](=O)[O-])ccc21	.	.	.	.	.
